PubChem BioAssay (EPA / NIEHS)
Active and inactive are the calls of the source. The calls were made as follows: active = hit-call score of the fitted dose curve at least 0.9, where 1 is the maximum; inactive = score below 0.9.

Experiments:
Conditions in all cases: mRNA level, 48 h; actives raise or lower the signal
[1] = read-out: Tumor necrosis factor receptor superfamily member 6 (Homo sapiens) (UniProt P25445); experiment: LTEA_HepaRG_FAS: Life Technologies and Expression Analysis (LTEA) Assay for Fas cell surface death receptor (FAS) using HepaRG (AID 2283447)
Outline: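 FAS transcript level was measured by TaqMan qRT-PCR against three housekeeping genes after 48 h chemical exposure. Cells were HepaRG, 0.5% DMSO vehicle, with a top concentration of 100 uM and half-log dilutions over eight points, in duplicate.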

[2] = read-out: Cyclin D2 (CCND2), CCND2 (gene 894); experiment: LTEA_HepaRG_CCND2: Life Technologies and Expression Analysis (LTEA) Assay for Cyclin D2 (CCND2) using HepaRG (AID 2283449)
Outline: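 CCND2 transcript levels, quantified by qRT-PCR and normalised to three housekeeping genes, were fitted bidirectionally against 0.5% DMSO. HepaRG cultures were dosed 48 h in duplicate with an 8-point half-log series up to 100 uM.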

[3] = read-out: Cyclin D1 (CCND1), CCND1 (gene 595); experiment: LTEA_HepaRG_CCND1: Life Technologies and Expression Analysis (LTEA) Assay for Cyclin D1 (CCND1) using HepaRG (AID 2283451);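 as to AC50: differentiated human HepaRG liver cells in serum-free induction medium; TaqMan qRT-PCR transcript level normalised to ACTB GAPDH and POLR2A housekeeping genes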
Outline: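 Differentiated HepaRG cells exposed 48 h in serum-free induction medium to eight half-log concentrations from 100 uM top, 0.5% DMSO, duplicates. CCND1 mRNA measured by Fluidigm TaqMan qRT-PCR, normalised to ACTB, GAPDH, POLR2A; bidirectional fit.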

[4] = read-out: catalase (CAT), CAT (gene 847); experiment: LTEA_HepaRG_CAT: Life Technologies and Expression Analysis (LTEA) Assay for catalase (CAT) using HepaRG (AID 2283452);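 as to AC50: TaqMan qRT-PCR signal normalized to ACTB GAPDH and POLR2A housekeeping genes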
Outline: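 Expression of CAT was quantified by TaqMan qRT-PCR with ACTB/GAPDH/POLR2A normalization after 48 h chemical exposure of HepaRG. Eight-point half-log series, top 100 uM, in 0.5% DMSO; gain or loss fitted against vehicle.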

[5] = read-out: Fatty acid synthase (Homo sapiens) (UniProt P49327); experiment: LTEA_HepaRG_FASN: Life Technologies and Expression Analysis (LTEA) Assay for Fatty Acid Synthase (FASN) using HepaRG (AID 2283448)
Outline: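 FASN transcript measured by TaqMan qRT-PCR, normalised to three housekeeping genes, after 48 h chemical exposure of HepaRG cells. Eight-point half-log series from 100 uM in 0.5% DMSO, duplicates; gain or loss fitted against vehicle.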

[6] = read-out: Cyclin Dependent Kinase Inhibitor 1A (CDKN1A), CDKN1A (gene 1026); experiment: LTEA_HepaRG_CDKN1A: Life Technologies and Expression Analysis (LTEA) Assay for Cyclin Dependent Kinase Inhibitor 1A (CDKN1A) using HepaRG (AID 2283450)
Outline: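 Differentiated HepaRG cells in serum-free induction medium, exposed 48 h in duplicate to eight half-log concentrations up to 100 uM in 0.5% DMSO. mRNA measured by TaqMan qRT-PCR, normalized to ACTB, GAPDH, POLR2A; bidirectional fit versus DMSO.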

Measured: AC50

Fatty acid synthase (Homo sapiens), sequence (P49327 whole entry, looked up): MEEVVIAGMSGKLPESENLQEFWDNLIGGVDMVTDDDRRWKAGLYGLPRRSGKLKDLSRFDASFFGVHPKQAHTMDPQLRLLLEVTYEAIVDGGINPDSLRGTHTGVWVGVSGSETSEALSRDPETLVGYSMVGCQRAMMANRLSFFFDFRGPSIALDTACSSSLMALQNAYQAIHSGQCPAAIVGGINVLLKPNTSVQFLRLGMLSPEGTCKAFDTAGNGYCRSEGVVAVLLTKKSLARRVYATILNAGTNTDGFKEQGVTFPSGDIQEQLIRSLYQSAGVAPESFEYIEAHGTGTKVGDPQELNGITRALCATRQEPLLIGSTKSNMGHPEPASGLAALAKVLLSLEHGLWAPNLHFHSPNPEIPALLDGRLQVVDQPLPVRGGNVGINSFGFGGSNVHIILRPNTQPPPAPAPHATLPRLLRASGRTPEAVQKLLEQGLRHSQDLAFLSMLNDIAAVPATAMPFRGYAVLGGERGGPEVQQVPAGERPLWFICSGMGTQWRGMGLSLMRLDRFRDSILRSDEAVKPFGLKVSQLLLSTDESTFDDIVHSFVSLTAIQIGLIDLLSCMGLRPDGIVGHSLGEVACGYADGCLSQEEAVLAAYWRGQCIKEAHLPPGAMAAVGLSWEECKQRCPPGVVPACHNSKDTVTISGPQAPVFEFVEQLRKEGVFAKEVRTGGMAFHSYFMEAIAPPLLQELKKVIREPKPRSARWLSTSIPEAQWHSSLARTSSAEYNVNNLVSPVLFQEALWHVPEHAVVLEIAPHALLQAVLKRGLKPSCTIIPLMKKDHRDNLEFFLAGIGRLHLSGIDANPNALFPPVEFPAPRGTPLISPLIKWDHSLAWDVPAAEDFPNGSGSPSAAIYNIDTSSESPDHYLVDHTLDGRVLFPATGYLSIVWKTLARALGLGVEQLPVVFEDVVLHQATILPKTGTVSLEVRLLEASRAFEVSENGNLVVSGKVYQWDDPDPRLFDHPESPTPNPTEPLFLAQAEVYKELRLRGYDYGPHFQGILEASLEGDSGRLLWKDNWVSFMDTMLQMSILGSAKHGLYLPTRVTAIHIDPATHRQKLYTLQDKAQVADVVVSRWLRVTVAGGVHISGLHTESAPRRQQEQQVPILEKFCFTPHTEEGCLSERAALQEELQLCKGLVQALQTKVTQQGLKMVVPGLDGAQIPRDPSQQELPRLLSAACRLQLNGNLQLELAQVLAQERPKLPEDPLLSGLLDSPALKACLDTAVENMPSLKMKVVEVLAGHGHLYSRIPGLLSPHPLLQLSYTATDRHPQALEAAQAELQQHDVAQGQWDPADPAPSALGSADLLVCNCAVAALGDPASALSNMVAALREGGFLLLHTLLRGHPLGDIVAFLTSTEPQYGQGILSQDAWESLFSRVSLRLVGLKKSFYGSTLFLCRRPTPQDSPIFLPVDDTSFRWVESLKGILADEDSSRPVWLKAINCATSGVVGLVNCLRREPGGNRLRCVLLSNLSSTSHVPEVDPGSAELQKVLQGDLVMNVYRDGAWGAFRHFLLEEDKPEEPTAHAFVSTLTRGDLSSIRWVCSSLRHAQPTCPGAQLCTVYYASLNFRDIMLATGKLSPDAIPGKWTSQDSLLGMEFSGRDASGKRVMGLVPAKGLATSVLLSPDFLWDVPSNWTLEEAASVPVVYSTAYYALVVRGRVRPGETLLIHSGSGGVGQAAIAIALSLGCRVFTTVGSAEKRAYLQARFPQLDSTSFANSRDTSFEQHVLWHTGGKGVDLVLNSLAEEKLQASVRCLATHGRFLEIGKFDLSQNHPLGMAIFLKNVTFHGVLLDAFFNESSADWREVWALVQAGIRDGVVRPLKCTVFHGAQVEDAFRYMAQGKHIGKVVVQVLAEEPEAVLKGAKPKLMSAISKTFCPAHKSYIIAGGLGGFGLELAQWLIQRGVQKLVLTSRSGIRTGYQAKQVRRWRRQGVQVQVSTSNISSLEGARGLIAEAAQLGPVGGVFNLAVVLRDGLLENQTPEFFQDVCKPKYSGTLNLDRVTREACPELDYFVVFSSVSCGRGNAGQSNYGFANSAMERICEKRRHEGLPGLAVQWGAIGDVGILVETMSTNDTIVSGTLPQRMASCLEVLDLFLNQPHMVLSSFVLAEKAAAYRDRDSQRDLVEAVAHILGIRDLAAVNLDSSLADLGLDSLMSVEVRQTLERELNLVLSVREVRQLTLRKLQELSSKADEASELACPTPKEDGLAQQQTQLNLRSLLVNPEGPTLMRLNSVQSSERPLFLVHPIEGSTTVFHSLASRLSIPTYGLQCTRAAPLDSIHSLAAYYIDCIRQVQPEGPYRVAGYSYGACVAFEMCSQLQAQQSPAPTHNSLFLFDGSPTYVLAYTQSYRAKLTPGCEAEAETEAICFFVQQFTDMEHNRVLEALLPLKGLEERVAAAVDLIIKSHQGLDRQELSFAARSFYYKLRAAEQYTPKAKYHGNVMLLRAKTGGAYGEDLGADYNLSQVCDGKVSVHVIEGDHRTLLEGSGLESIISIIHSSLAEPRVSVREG

COC(=O)c1ccccc1C(=O)O
inactive: [1] | [2] | [3] | [4]

CCOC(=O)C(C)Oc1ccc(Oc2nc3ccc(Cl)cc3o2)cc1 (configuration not stated)
inactive: [1] | [3] | [4]

O=C(c1ccc(O)cc1O)c1ccc(O)cc1O
inactive: [1] | [2] | [3] | [4]

CCOC(=O)COc1cc(-n2ncc(C(F)(F)F)c(C)c2=O)c(F)cc1Cl
inactive: [1] | [2] | [3] | [4]

CCCCCCC(C)OC(=O)COc1nc(F)c(Cl)c(N)c1Cl (configuration not stated)
inactive: [1] | [5] | [2] | [3] | [4]

O=C(c1ccccc1)C1CCCCC1
inactive: [1] | [2] | [3] | [4]

CCC(C)OC(=O)N1CCCCC1CCO (configuration not stated)
inactive: [1] | [2] | [3] | [4]

CCCCOC(=O)C(C)Oc1ccc(Oc2ccc(C(F)(F)F)cn2)cc1 (configuration not stated)
inactive: [1] | [3] | [4]

CCCN(CCC)c1c([N+](=O)[O-])cc(C(F)(F)F)c(N)c1[N+](=O)[O-]
inactive: [1] | [6] | [3] | [4]

O=C(O)c1ccccc1
inactive: [1] | [5] | [2] | [6] | [3] | [4]

C[C@]12CC[C@@H]3c4ccc(O)cc4C[C@@H](CCCCCCCCCS(=O)CCCC(F)(F)C(F)(F)F)[C@H]3[C@@H]1CC[C@@H]2O (some centres not stated)
active: [1] 0.0482 µM | [2] 0.05 µM | [3] 0.0338 µM | [4] 15.6 µM

O=C(O)C1(C(=O)Nc2ccc(Cl)cc2Cl)CC1
inactive: [1]
active: [3] 83.3 µM | [4] 77.4 µM

OB(O)O
inactive: [1] | [2] | [6] | [3] | [4]

CCCOC(=O)NCCCN(C)C
inactive: [1] | [2] | [3] | [4]

CCN(CC)C(=O)c1cccc(C)c1
inactive: [1] | [2] | [3] | [4]

CCCCC(CC)COC(=O)c1ccccc1C(=O)O (configuration not stated)
inactive: [1] | [2] | [3] | [4]

COC(=O)CSc1cc(N=c2sc(=O)n3n2CCCC3)c(F)cc1Cl
inactive: [1] | [2] | [3] | [4]

COCCO
inactive: [6] | [3] | [4]

CCSC(=O)N(CC(C)C)CC(C)C
inactive: [1] | [5] | [2] | [3] | [4]
